From PubChem BioAssay AID493168 (National Center for Advancing Translational Sciences (NCATS), 2011) come the findings set out here.

This experiment addresses Ubiquitin carboxyl-terminal hydrolase 2 (Homo sapiens) (UniProt O75604). Nature of the experiment: Confirmation Assay for Inhibitors of Ubiquitin-specific Protease USP2a Using CHOP2 as the Reporter. Note: nearly all actives have a fitted effect of over 55% in size. In a few lines: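 USP2 core (10 nM final) was preincubated with compound for 30 min at RT in Tris-HCl pH 8.0, CaCl2, beta-mercaptoethanol, CHAPS. Ub-CHOP2 and reporter substrate (25 nM final each) were added, and fluorescence (Ex 485/Em 531 nm) was read after 60 min.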

Records with an inconclusive call do not appear. A call without a number means that no potency is given here. Calls of active or inactive are those of the source. Calls come from the whole dose curve; as a rule, active = well fitted inhibition curve with a large enough effect; inconclusive = small, poorly fitted or top-dose-only effect, or effect the other way; inactive = flat fitted curve, though single readings scatter.
Potency is the fitted concentration of half-maximal effect.

Sequence of Ubiquitin carboxyl-terminal hydrolase 2 (Homo sapiens) (O75604 whole entry, looked up): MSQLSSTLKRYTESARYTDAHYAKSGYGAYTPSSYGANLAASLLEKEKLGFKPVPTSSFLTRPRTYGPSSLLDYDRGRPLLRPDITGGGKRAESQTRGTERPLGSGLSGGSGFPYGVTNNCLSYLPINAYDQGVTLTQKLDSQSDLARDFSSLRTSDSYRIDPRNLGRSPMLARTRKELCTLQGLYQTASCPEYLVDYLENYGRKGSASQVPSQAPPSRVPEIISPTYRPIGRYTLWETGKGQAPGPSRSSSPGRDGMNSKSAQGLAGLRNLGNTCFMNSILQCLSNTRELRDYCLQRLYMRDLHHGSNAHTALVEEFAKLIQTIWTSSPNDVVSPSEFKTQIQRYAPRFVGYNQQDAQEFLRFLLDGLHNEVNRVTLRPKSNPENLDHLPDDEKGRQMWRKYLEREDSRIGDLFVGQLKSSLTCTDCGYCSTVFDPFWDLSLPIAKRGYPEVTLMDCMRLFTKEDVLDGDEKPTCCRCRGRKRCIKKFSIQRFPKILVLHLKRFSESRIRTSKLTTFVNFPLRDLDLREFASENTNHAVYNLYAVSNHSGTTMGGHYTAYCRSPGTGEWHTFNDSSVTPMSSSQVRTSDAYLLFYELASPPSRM

In the case of `CCOC(=O)N1CCN(C(=O)CN(c2ccc(C)c(C)c2)S(=O)(=O)c2ccccc2)CC1`, the Potency entry is “inactive”.

Take `Cc1csc(NC(=O)CCn2c(=O)sc3ccccc32)n1`: the Potency entry is “inactive”.

For the molecule `COc1cccc(C(=O)NCc2ccc3[nH]c(C)cc3c2)c1`, the Potency result was “inactive”.

For the molecule `O=c1cc2oc3cc(O)c(O)cc3c(-c3ccccc3[N+](=O)[O-])c-2cc1O`, the Potency is 18.5 µM (active).

With `CC(C)(C)[C@H]1COC(=O)[C@@H](Cc2ccc(F)cc2)C/C=C\C[C@@H](CC(=O)N[C@H](CO)Cc2ccccc2)C(=O)N1`, the Potency entry was “inactive”.

As for `Cc1cc(-c2csc(NCc3ccccc3)n2)c(C)n1C`, the Potency is 18.5 µM (active).

In the case of `CC(=O)Nc1ccc(Nc2cc(C)nc(Nc3ccc(NC(C)=O)cc3)n2)cc1`, the Potency entry was “inactive”.

For the molecule `N#Cc1cc(Sc2ccccn2)c(Sc2ccccn2)cc1C#N`, the Potency result was “inactive”.

For the molecule `COc1ccc(/C=C\C(=O)O[C@@H]2C(O)C(O[C@@H]3OC(C)[C@H](O[C@@H]4OCC(O[C@H]5O[C@H](CO)[C@@H](O)C(O)C5O)C(O)C4O)C(O)C3O)[C@H](OC(=O)[C@]34CCC(C)(C)C[C@@H]3C3=CCC5[C@@]6(C)CC(O)C(O[C@@H]7OC(CO)C(O)[C@H](O)[C@H]7O)[C@@](C)(C(=O)O)C6CC[C@@]5(C)[C@]3(CO)CC4)O[C@H]2C)cc1` (stereo partly drawn), the Potency result was “inactive”.

For the molecule `CCc1c(O)nc(SCC(=O)Nc2ccccc2OC)[nH]c1=O`, the Potency result is “inactive”.

Consider `CCOc1ccc(NC(=O)N(CCCN2CCOCC2)Cc2cccnc2)cc1`, for which the Potency result is “inactive”.

Turning to `CN(C)S(=O)(=O)c1ccc(C(=O)NCCN=C2NS(=O)(=O)c3ccccc32)cc1`, the Potency result was “inactive”.

For `Nc1ccc2nc(-c3ccc(N)c(Cl)c3)[nH]c2c1`, the Potency entry was “inactive”.
